Test results taken from the supplement of paper PMC6555819.

Legend:
Test in all cases: PBM binding z-score (relative to random genomic background probes); higher = stronger binding; sequences stand for … in GC…GCGATTGACAGCGTAGAATGAAGG
[1] = tested on: RARb homodimer (NR concentration 270 nM)
Outline: (§1)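 Random background probes are the reference for binding z-scores. These scores derive from regression-normalized fluorescence on custom Agilent 4×180K protein-binding microarrays incubated 1 h with ligand-free nuclear receptor dimers. Binding was detected with antibodies against each partner (one per run).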

[2] = tested on: RARg:RXRa (NR concentration 270 nM, RXRa partner concentration 90 nM)
Outline: as §1

[3] = tested on: RARg homodimer (NR concentration 270 nM)
Outline: as §1

[4] = tested on: RXRa DBDmut IVT, anti-RXR (DBD mutation: RXRa K156A/R161A, NR concentration 90 nM)
Outline: as §1

[5] = tested on: RXRa homodimer (NR concentration 180 nM)
Outline: as §1

[6] = tested on: THRa:RXRa (NR concentration 90 nM, RXRa partner concentration 90 nM)
Outline: as §1

[7] = tested on: THRa homodimer (NR concentration 90 nM)
Outline: as §1

[8] = tested on: VDR homodimer (NR concentration 270 nM)
Outline: as §1

Row | Sequence | PBM binding z-score [1] | PBM binding z-score [2] | PBM binding z-score [3] | PBM binding z-score [4] | PBM binding z-score [5] | PBM binding z-score [6] | PBM binding z-score [7] | PBM binding z-score [8]
1 | CCTACTGGGCCATGCAGAGGTCATTGATCATATG | 3.99 | 4.29 | 2.87 | 0.291 | 3.81 | 3.05 | 1.12 | 3.36
2 | TCTTGTAGATCAATAGAGGTTATGAAAGTGCGCT | 1 | 1.01 | 0.611 | 1.05 | 1.55 | 2.33 | -0.187 | 0.0483
3 | CAAACTGGGTCAAGGTCAAAGTCGGTTTGTGCCA | 4.97 | 5.77 | 6.18 | 3.04 | 5.91 | 4.27 | 3.47 | 4.24
4 | AGAATGAGGTTATTAAGACCAGGGAATTGCGGTC | 0.935 | 1.24 | 0.733 | 1.64 | 1.91 | 2.17 | 0.47 | 0.915
5 | ATCGAAAGTTCGAGGTGAGTATAGAGAAAGGGAA | 1.28 | 1.69 | 2.19 | 1.85 | 1.41 | 1.7 | 0.158 | 1.09
6 | CCTTACGGCTCACTCCAGGTTATAGCATCGGAGT | 0.313 | -0.122 | 0.148 | 0.487 | -0.0506 | 1.15 | 0.628 | 0.0912
7 | TCATATAGGTAAAAGCTAGGTGAAAGTCCGATCT | 0.265 | 0.433 | 0.218 | 1.44 | 0.939 | 1.3 | 0.0247 | -0.0504
8 | CATACAGGGTGAGCTAGGCCAGAGTAGGGACGGC | 0.342 | 0.54 | 0.662 | -1.01 | 0.302 | 0.989 | 0.182 | -0.497
9 | GATACTGGGTCAAGGCCAGAGTACGCGTATTGAT | 2.91 | 3.4 | 3.58 | -0.138 | 2.62 | 2.09 | 0.289 | 0.679
10 | TGAATGAGGTTAAAGATCAGGGTACGTGGCGTCG | 1.27 | 2.36 | 1.42 | 1.41 | 3.5 | 2.78 | 0.878 | 1.25
11 | TCTATAAGTTGATTAGGGCAACCGAAACAGCGGA | 0.772 | 0.61 | 0.741 | 1.23 | 0.5 | 1.11 | 0.212 | 0.543
12 | TCTGCCAGGTCAACGATGGTCAGCTAATCTGCTA | 3.43 | 4.4 | 5.08 | 1.41 | 3.42 | 3.55 | 1.7 | 0.359
13 | ATCTCTAGGTAACCAAGATCAGTGAATGCCGAAC | -0.128 | 0.35 | 0.445 | -0.167 | 0.343 | 0.734 | 0.469 | -0.138
14 | TCTTGTAGATCAAAGGTTAAGAAAGCCGAAGCCT | 1.36 | 1.68 | 0.776 | 0.652 | 3.27 | 1.27 | -0.357 | -0.0957
15 | CCTTACGGGTCACGATGTTATAGCACGACGAGCG | 3.21 | 5.22 | 5.07 | 0.775 | 5.71 | 2.88 | 0.472 | 0.567
16 | ATCGAAAGGTCGAGGTGAGTATCGAGAAAGGGAA | 2.53 | 4.33 | 4.51 | 0.532 | 4.17 | 2.65 | 0.543 | 0.173
17 | CCTACTGGACCACGAAAGGTCATTGATTCAGTGA | 4.5 | 4.44 | 3.94 | 1.31 | 5.46 | 3.36 | 1.6 | 2.68
18 | ACTCGGAGGACAACGGTCAGAGCTACGCCAGTGA | 1.51 | 1.06 | 2.14 | 0.0365 | -0.0292 | 0.773 | -0.132 | -0.272
19 | TAGCCAAGGTCATGCGGGCCAGTATAGTGTCGGC | 4.42 | 5.81 | 5.79 | 2.88 | 5.47 | 4.14 | 2.91 | 3.39
20 | TAGCCTAGGTCACTCAGGGGCCAGTATAGAAAGC | 3.61 | 5.91 | 5.25 | 0.581 | 2.94 | 3.17 | 0.528 | 0.664
21 | CGTCCAAGGTCAGCAGGTCAGTTAAAGCGACGTG | 5.1 | 6.48 | 7.2 | 2.34 | 5.18 | 4.27 | 2.96 | 1.71
22 | CGTCCAAGGTCAAAGCTCAGTGAAGAGATGACGG | 3.72 | 5.9 | 6.4 | 3.56 | 5.49 | 3.63 | 2.02 | 2.15
23 | GTACCAAGGTGAATAGCTCGTTGATGAGTAGGCG | 0.121 | 0.285 | 0.489 | -0.348 | 0.453 | 1.15 | 0.236 | -0.63
24 | AGAATGAGGTTATTCAGATCAGGGAATTGCGGTC | 0.905 | 1.51 | 1.13 | 2.35 | 2.13 | 2.51 | 0.965 | 1.53
25 | ATTATTAGTTGACTTAGGGCAACCGATACGACGC | 1.41 | 1.11 | 1.23 | 0.507 | 0.918 | 1.65 | 1.03 | 1.41
26 | TCAGACGGGTGAAGGTAACTCAGGTACGCAGTCG | 0.122 | 0.19 | 0.0578 | 0.65 | 0.866 | 1.28 | -0.229 | -0.187
27 | TATACAGGGTGAAAGGCCAGAGTACGAATGTCGA | 1.29 | 1.67 | 1.69 | -0.111 | 2.07 | 1.18 | -0.0839 | 0.653
28 | TCTTGTAGGTCAACAGGAGGTTAAGAAAGATCGA | 3.98 | 6.27 | 5.18 | 1.42 | 4.53 | 3.41 | 0.603 | 0.658
